# Data published in PubChem BioAssay (EPA / NIEHS).
# “And” between values parts separate entries of the source, which are not always exact repeats. Equal values may be shown once. The source made the active and inactive calls. How the source made its calls: active means hit-call score of the fitted dose curve at least 0.9, where 1 is the maximum; inactive means score below 0.9.
# Read-out: Human Leukocyte Antigen - DR isotype (HLADR), HLA-DRA (gene 3122)
# Test: BSK_BE3C_HLADR: BioMAP Diversity Plus: BE3C Assay for Human Leukocyte Antigen - DR isotype (HLADR) Biomarker Activity (AID 2283032)
# Settings: primary human bronchial epithelial cells; actives raise or lower the signal
# Procedure: BSK_BE3C is a cell-based, multiplexed-readout assay that uses bronchial epithelial cell, a human lung primary cell, with measurements taken at 24 hours after chemical dosing in a 96-well plate.BSK_BE3C_HLADR is an assay component measured in the BSK_BE3C assay. It measures HLA-DR antibody related to regulation of gene expression using ELISA technology.Data from the assay component BSK_BE3C_HLADR was analyzed into 1 assay endpoint. This assay endpoint, BSK_BE3C_HLADR, was analyzed with bidirectional fitting relative to DMSO as the negative control and baseline of activity. Using a type of binding reporter, gain or loss-of-signal activity can be used to understand changes in the signaling as they relate to the gene HLA-DRA. Furthermore, this assay endpoint can be referred to as a primary readout, because this assay has produced multiple assay endpoints where this one serves a signaling function. To generalize the intended target to other relatable targets, this assay endpoint is annotated to the cell adhesion molecules intended target family, where the subfamily is MHC Class II.
# The levels of cell surface (or secreted, indicated by the prefix "s") biomarker endpoints were measured by ELISA. Overt cytotoxicity to cells in confluent adherent cultures (all systems other than the BT system) was assessed by measuring total protein levels using sulforhodamine B (SRB) staining in parallel cultures at the time of biomarker measurements, indicated as SRB endpoints. For proliferation assays for adherent cell types, individual cell types are cultured at sub-confluence and relative cell numbers quantified by SRB staining at time points optimized for each system (48 h: 3C and CASM3C systems; 72 h: BT and HDF3CGF systems; 96 h: SAg system). SRB was performed by staining cells with 0.1% SRB after fixation with 10% TCA and reading wells at 560 nm.Viability and proliferation of PBMC (T cells) was quantified by Alamar Blue reduction for the SAg and BT systems. For PBMC viability (referred to as PBMC Cytotoxicity within the assay endpoint names), cells were plated (75,000/well in a 96-well plate) and then chemical samples added for 1 h before addition of activators, SEB and TSST-1 (20 ng/mL final concentration each). Cells were incubated for 90 h. Then, Alamar Blue (20 uL/well) (Invitrogen, Cat DAL1100) was added for 6 h, and the plates were read with a fluorescence microplate reader at 546/580 nm (excitation/emission). For PBMC proliferation, cells were plated and activated as above but incubated for only 16 h prior to addition of Alamar Blue. Plates were read after 6 h.
SMILES,outcome,AC50
CCOCCOC(C)=O,inactive,–
CO/C=C(/C(=O)OC)c1ccccc1COc1cccc(C(F)(F)F)n1,inactive,–
CCOP(=S)(OCC)SCSC(C)(C)C,inactive,–
NS(=O)(=O)C(F)(F)C(F)(F)C(F)(F)C(F)(F)C(F)(F)C(F)(F)C(F)(F)C(F)(F)F,–,5.61 µM (active) and 37.8 µM (active) and 37.6 µM (active)
O=S(=O)(O)C(F)(F)C(F)(F)C(F)(F)C(F)(F)C(F)(F)C(F)(F)F,inactive,–
CCC(=O)O[C@H]1CC[C@H]2[C@@H]3CCC4=CC(=O)CC[C@]4(C)[C@H]3CC[C@]12C,–,32.9 µM (active)
Oc1ccc(Cl)cc1Cl,inactive,–
Cc1cc(O)ccc1Cl,inactive,–
O=C(O)C(F)(F)C(F)(F)C(F)(F)C(F)(F)C(F)(F)C(F)(F)C(F)(F)C(F)(F)C(F)(F)F,–,11.1 µM (active) and 9.13 µM (active) and 11.4 µM (active)
CC(C)C(=O)OCC(C)(C)C(OC(=O)C(C)C)C(C)C (stereo not given),inactive,–
CCNc1nc(NC(C)C)nc(SC)n1,inactive,–
ClC1=C(Cl)[C@]2(Cl)[C@@H]3[C@@H](Cl)[C@H]4O[C@H]4[C@@H]3C1(Cl)C2(Cl)Cl,inactive,–
CCSC(=O)N(CC)C1CCCCC1,inactive,–
CCCCCCOC(=O)c1ccccc1C(=O)OCCCCCC,inactive,–
CC(C)(O)C(=O)Nc1ccc([N+](=O)[O-])c(C(F)(F)F)c1,inactive,–
Cc1cccc(C)c1N,inactive,–
Nn1cnnc1,inactive,–
ClC1=C(Cl)[C@]2(Cl)[C@@H]3[C@H]4C[C@H]([C@@H]5O[C@H]45)[C@@H]3[C@@]1(Cl)C2(Cl)Cl,inactive,–
CN(C)c1nc(=O)n(C2CCCCC2)c(=O)n1C,inactive,–
COS(=O)(=O)OC,inactive,–

SMILES,outcome,AC50
CC(C)(c1ccccc1)c1ccc(O)cc1,–,30.4 µM (active)
Oc1c(Cl)c(Cl)c(Cl)c(Cl)c1Cl,–,8.2 µM (active) and 20.6 µM (active)
CCCCCCCCCC[N+](C)(C)CCCCCCCCCC,–,4.45 µM (active)
C[C@]12CCC(=O)C=C1CC[C@@H]1[C@@H]2CC[C@@]2(C)[C@H]1CC[C@]2(C)O,inactive,–
Cc1ccc(O)c(C)c1,inactive,–
COc1ccc(O)c(C(C)(C)C)c1,inactive,–
CCCN(CCC)N=O,inactive,–
Nc1ccc(-c2ccc(N)cc2)cc1,inactive,–
CC1=C2C[C@H]3[C@@H](CC=C4C[C@@H](O)CC[C@@]43C)[C@@H]2CC[C@]12O[C@@H]1C[C@H](C)CN[C@H]1[C@H]2C,inactive,–
C1CC2OC2CC1C1CO1 (stereo not given),inactive,–
Cc1cc2c3c(c1)C(c1ccccc1)=N[C@@H](NC(=O)c1ccncc1)C(=O)N3CC2,inactive,–
Sc1ccccc1,inactive,–
ClC1=C(Cl)[C@]2(Cl)[C@@H]3[C@@H]4C[C@@H]([C@H]5O[C@@H]45)[C@@H]3[C@@]1(Cl)C2(Cl)Cl,inactive,–
O=C(NC(=O)c1cc(F)c(F)cc1Cl)Nc1cc(F)ccc1N1CCC(C(=O)O)CC1,inactive,–
C=CC(N)=O,inactive,–
Clc1ccc(C(c2ccccc2Cl)C(Cl)(Cl)Cl)cc1 (stereo not given),inactive,–
CCC(C)(c1ccc(O)cc1)c1ccc(O)cc1,–,24.5 µM (active)
Cc1ccccc1[N+](=O)[O-],inactive,–
Clc1ccc(C(Cl)(Cl)Cl)cc1,inactive,–
CCCCCCCCCc1ccc(O)cc1,–,13.6 µM (active)
